Bioassay records (PubChem)
An excerpt weighted towards active compounds, which were near 6.2% of everything screened.
HCMV antiviral = human cytomegalovirus inhibition; actives 4.5% (n = 410,000); AID 1259415; activity change, negative = inhibition, % at 57.5 µM; HFF cells, HCMV-luciferase reporter, 72 h; stronger effect = lower value; in the data active = activity change below about -60%; inconclusive = no clear call, values can overlap the other calls; inactive = above about -39%
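Cell-based, HFFs, 1000 cells/well, 16 h 37C; cpds in DMSO + HCMV-luc, MOI 1 PFU/cell; 72 h 37C; OneGlo luminescence after 5 min RT; norm. to buffer vs Salinomycin 10uM.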
Lassa entry inh = blocks Lassa virus binding to or entry into cells; actives 1.2% (n = 300,000); Lassa virus pseudotype entry inhibition, cell reporter; AID 540256; Potency, µM (top dose mostly 37.9 µM), inactives show at the highest dose activity change, negative = inhibition, usual class: inhibitors; calls by dose curve; tested in HEK293 cells; also: potency is read from the fitted curve at half-maximal effect; nearly all actives have a fitted effect of over 50% in size
FMDV antiviral = blocks foot and mouth disease virus | FMDV antiviral cell-based qHTS | Potency, µM (highest dose often 57.9 µM), without a hit: top-dose activity change, negative = inhibition, usual class: inhibitors | actives 1.2% (n = 410,000); calls by dose curve; tested in HEK293T cells; also: read-out not given here; potency is read from the fitted curve at half-maximal effect; nearly all actives have a fitted effect of over 45% in size
Marburg entry inh = blocks Marburg virus binding to or entry into cells; Marburg virus pseudotyped entry inhibition, cell reporter; Potency, µM (titrated, usually from 37.8 µM), for inactives: at the top dose activity change, negative = inhibition, most hits filed as inhibitors; actives 1.8% (n = 300,000); AID 540276; calls by dose curve; tested in HEK293 cells; also: potency is read from the fitted curve at half-maximal effect
Starred values were filed as active, the others as inactive; ? = inconclusive; nt = no result given; ! = a repeat was not active; [ ] = remark or other dose. % is scaled to controls: 0 for no effect and ±100 for the full control effect.

SMILES	HCMV antiviral	Lassa entry inh	FMDV antiviral	Marburg entry inh
O=C(c1cc(S(=O)(=O)N2CCCC2)c[nH]1)N1CCN(c2cccc(Cl)c2)CC1	-102*	3%[46.1 µM]	21%	nt
CCc1cccc2c(C(=O)CN3C(=O)NC4(CCCCCC4)C3=O)c[nH]c12	-87*	?	36%	?
CCCSc1ncc(Cl)c(C(=O)Nc2ccc(OC)cc2OC)n1	-25	2%[46.1 µM]	-27%	-19%[46.1 µM]
Cc1cc2c(cc1Cl)N(C(=O)Nc1ccc(Oc3cccnc3C)nc1)CC2	nt	12µM*	nt	?
CCOC(=O)C1=C(O)/C(=C\c2ccc(CNC(=O)C(=O)Nc3ccccc3)o2)N=C1C	-74*	-10%	18%	28%
CC(NC(=O)c1cccnc1)c1nnc2n1CCN(Cc1ccc(-c3ccccc3Cl)o1)CC2 (stereo unspecified)	nt	nt	11%	nt
C/C=C/Cn1c(SCc2ccccc2)nc2c1c(=O)[nH]c(=O)n2C	18	13µM*	?	?
CC(C)N1CCc2c(sc(NC(=O)c3nc4ccccc4s3)c2C(N)=O)C1	-36	?	-12%	2%[46.1 µM]
C=CCn1c(CCC(O)COCCCCC)n[nH]c1=S (stereo unspecified)	-97*	6%	-11%	16%
CCCCC(=O)OC1=C(C(=O)c2ccccc2)N(CC)S(=O)(=O)c2ccccc21	?	-11%[46.1 µM]	-25%	?
Cc1ccc(-c2c[n+]3c(n2-c2ccccc2)CCC3)cc1	-96*	?	?	?
NNC(=O)Cn1c2c(c3c1CCCC3)CCCC2	nt	nt	nt	1%[46.1 µM]
O=C(c1ccco1)N1N=C2CCCCCC2C1(O)C(F)(F)F (stereo unspecified)	-66*	8%[46.1 µM]	?	-14%[46.1 µM]
COc1cccc(-c2cncnc2NCc2cccnc2)c1	nt	nt	2%	nt
CN(CCCNC(=O)c1cc2c(Cl)nc3ccccc3c2s1)Cc1ccccc1	?	?	-14%	10µM*
Cc1ccc(-n2ncc3c(Nc4ccc5c(c4)OCCO5)ncnc32)cc1C	45	10%[46.1 µM]	-7%	nt
O=C(Cn1c(=O)nc(-c2ccccc2F)c2cc(Cl)ccc21)N1CCN(c2ccccc2F)CC1	21	-2%[46.1 µM]	-5%	nt
C[C@H]1C=CC(=O)O[C@H]1c1ccccc1	-77*	nt	-28%	nt
CCCCCCCC[n+]1cccc2c3ccccc3ccc21	-97*	nt	?	nt
COc1ccc(CCNC(=O)C(=O)NCC2OCCN2S(=O)(=O)c2ccc(Br)cc2)cc1OC (stereo unspecified)	20	?	-17%	?
COc1ccc(S(=O)(=O)N2CCOC2CNC(=O)C(=O)NCCc2ccc(OC)c(OC)c2)cc1 (stereo unspecified)	-68*	?	?	?
Cc1cc(C(=O)N/N=C/c2cccnc2)c(C)o1	-99*	5%	-1%	13%
O=C(O)C[C@H]1SC(=Nc2cccc(C(F)(F)F)c2)NC1=O	nt	nt	nt	-22%[46.1 µM]
CCCc1ccc(OCc2nc(-c3ccc(NC(=O)c4ccco4)cc3)no2)cc1	?	10µM*	21%	?
Cc1cccc(C)c1Nc1c(-c2ccccc2F)nc2ccccn12	-3	nt	nt	nt
SMILES	HCMV antiviral	Lassa entry inh	FMDV antiviral	Marburg entry inh
Fc1ccc(Nc2nc(-c3ccncc3)nc3ccccc23)cc1F	12	6%[46.1 µM]	?	7.1µM*
CN[C@H](CC(C)C)C(=O)N[C@H]1C(=O)N[C@@H](CC(N)=O)C(=O)N[C@@H]2C(=O)N[C@H]3C(=O)N[C@H](C(=O)N[C@H](C(=O)O)c4cc(O)cc(O)c4-c4cc3ccc4O)[C@H](O)c3ccc(c(Cl)c3)Oc3cc2cc(c3O[C@@H]2O[C@H](CO)[C@@H](O)[C@H](O)[C@@H]2O[C@H]2C[C@](C)(N)[C@H](O)[C@H](C)O2)Oc2ccc(cc2Cl)[C@H]1O	nt	43%	nt	-11%
Cc1ccc(NCC(=O)Nc2cccc(F)c2)cc1S(=O)(=O)N1CCCCCC1	-98*	?	?	?
CC1(C)Cc2c(c(N3CCOCC3)nc3snc(N)c23)CO1	-102*	-13%	?	-23%
Cc1ccccc1-n1c(SCC(=O)Nc2ccc(Cl)cc2Cl)nc(O)cc1=O	-33	-2%[46.1 µM]	-21%	-25%[46.1 µM]
O=C(Cn1c(=O)nc(-c2ccccc2)c2ccccc21)NCc1ccc(F)cc1	-10	?	29%	nt
S=C(Nc1ccc(Cl)cc1)NC1CCCCC1	-30	?	70%	-29%[46.1 µM]
COc1ccc(NC(=O)c2cccn2-c2nnc(N3CCCCC3)s2)cc1	31	14%[46.1 µM]	14%	nt
CCOCCCNC(=O)c1ccc2c(c1)N=C(CC)c1cc(Br)ccc1S2	-88*	?	-20%	?
CCc1ccc(NC(=O)C2CCN(S(=O)(=O)c3cccs3)CC2)cc1	-65*	?	?	-9%[46.1 µM]
Cc1cc(NC(=O)Nc2nnc(N3CCCCC3)s2)ccc1Br	24	-11%[46.1 µM]	3%	?
COc1ccc(C2=C(C)C(=O)N(Cc3ccc(C(=O)Nc4ccc(F)cc4C)cc3)S2(=O)=O)cc1	-63*	?	-23%	nt
CCN(CCN(C)C)C(=O)C1CCN(S(=O)(=O)c2c(C)noc2/C=C/c2ccccc2F)CC1	-99*!	?	-4%	nt
COc1cc(-c2nc(Cn3nnc(C(=O)Nc4ccccc4)c3C)c(C)o2)cc(OC)c1OC	-11	?	0%	?
O=C(Nc1nccs1)c1c(O)c2cccc3c2n(c1=O)CCC3	-95*	nt	nt	nt
COc1ccc2c(c1)c(C)cc[n+]2Cc1ccccc1	-85*	nt	?	nt
O=C(NCc1cccnc1)c1ccc(COc2ccc3c(c2)CCC3)o1	24	?	18µM*	23µM*
O=C1CC[C@@H](S(=O)(=O)c2ccccc2)[C@H](c2ccccc2)N1Cc1ccccc1	-15	nt	nt	nt
NC(=O)c1sc2nc3c(c(-c4ccco4)c2c1N)CCC3	-73*	-14%	nt	-18%
CN(C)c1ccc(CC(=O)N2CCCCC2c2cc(C(=O)Nc3ccccc3Cl)no2)cc1 (stereo unspecified)	-37	nt	35µM*	nt
COc1nc(-c2ccccc2)ccc1-c1noc(-c2cccnc2)n1	-104*	32%	3%	0%
CC(C)OCC(O)CN1CCC(Cc2ccccc2)CC1 (stereo unspecified)	?	nt	-7%	nt
Cc1ccc(S(=O)(=O)NCC(c2ccco2)N2CCN(c3ccccc3F)CC2)cc1 (stereo unspecified)	?	-13%[46.1 µM]	-7%	nt
O=C(CSc1nccc(-c2cccs2)n1)Nc1cccc(Cl)c1	-25	-28%	-23%	14%[14.2 µM]
C[C@H]1C=CCC(=O)N[C@@H](c2ccccc2)[C@@H](C)C=CCC(=O)N[C@@H]1c1ccccc1	nt	-13%[14.3 µM]	nt	?
CCCOC(=O)c1cccc(NC(=O)c2c(-c3ccccc3Cl)noc2C)c1	8	?	-28%	nt
CCCCCCCC1=Cc2ccccc2C(C(C(=O)OC)C(=O)OC)N1C(=O)OC (stereo unspecified)	nt	nt	nt	-2%[14.2 µM]
COc1ccc2cc(C(=O)C3CCCN(Cc4cnc(N5CCOCC5)s4)C3)ccc2c1 (stereo unspecified)	-65*	-29%[46.1 µM]	-19%	?
COc1cc(/C=C2/SC(=S)NC2=O)ccc1OS(=O)(=O)c1ccc(C)cc1	nt	-16%	28µM*	?
